PfHsp40 yeast = rescue of yeast from PfHsp40 toxicity, primary screen, S. cerevisiae, ATP luminescence. 340,000 compounds, 0.68% hits. growth rescue, % at 12.5 µM. S. cerevisiae expressing PfHsp40, growth rescue. AID 504582, 2011; in the data active = growth rescue above about 28%, passing the limit was not always enough; inconclusive = no clear call, values can overlap the other calls;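 also: yeast W303a lacking pdr1 and pdr3 grown in galactose medium; growth measured after three days at 30 °C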
BoNT-A LC inh2 = BoNT/A light chain protease inhibitors, primary screen, biochemical, flow cytometry, MLPCN library. multiplex microsphere protease substrate cleavage. inhibition, % at 10 µM. Botulinum neurotoxin type A light chain protease (Clostridium botulinum A str. ATCC 3502). 360,000 compounds, 0.17% hits. AID 588499, 2011; also: plate controls were buffer without enzyme for full effect and enzyme alone for no effect
Anthrax LF prot = Bacillus anthracis LF protease inhibitors, primary screen, biochemical, multiplex microsphere, MLPCN library; 360,000 compounds, 0.12% hits; inhibition, % at 10 µM; multiplex microsphere protease cleavage assay; also: plate controls were buffer without enzyme for full effect and enzyme alone for no effect
BoNT-F LC inh = BoNT/F light chain protease inhibitors, primary screen, biochemical, flow cytometry, MLPCN library; Botulinum neurotoxin type F light chain protease (Clostridium botulinum); Multiplex microsphere protease cleavage assay; inhibition, % at 10 µM; 360,000 compounds, 0.22% hits; in the data active = inhibition above about 35%, passing the limit was not always enough; inconclusive = no clear call, values can overlap the other calls; also: plate controls were buffer without enzyme for full effect and enzyme alone for no effect
MazEF act = activators of E. coli MazEF toxin-antitoxin RNase, primary screen, biochemical, fluorescence, uHTS. activation, % at 20 µM. 350,000 compounds, 0.32% hits. FAM/BHQ RNA-DNA oligo cleavage fluorescence, 5 h. AID 504720, 2011. Endoribonuclease toxin MazF (Escherichia coli (strain K12)), P0AE70; in the data active = activation above about 50%
Target sequence (P0AE70 whole entry, looked up): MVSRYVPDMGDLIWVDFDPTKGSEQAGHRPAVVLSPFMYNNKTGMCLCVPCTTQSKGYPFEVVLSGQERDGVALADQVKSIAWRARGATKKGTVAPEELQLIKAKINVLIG
Bead autofluor = flagged as autofluorescent in microsphere protease counterscreen; compound autofluorescence counterscreen, microsphere flow cytometry; hits give high values; fluorescence intensity (concentration not given with the values); 360,000 compounds, 3.1% hits; AID 624483; in the data active = fluorescence intensity above about 16000; inconclusive = no clear call, values can overlap the other calls
Starred values were filed as active, the others as inactive; i = inactive; ? = inconclusive; / = not tested or not shown; + = active, no number. An excerpt weighted towards active compounds, which were near 4.3% of everything screened. Rule as the data show it, unless noted: active = inhibition above about 30%; inconclusive = no clear call, values can overlap the other calls; inactive = below that.

SMILES | PfHsp40 yeast | BoNT-A LC inh2 | Anthrax LF prot | BoNT-F LC inh | MazEF act | Bead autofluor
OC(CC1CC12c1ccccc1-c1ncccc12)(c1ccccc1)c1ccccc1 (stereo unspecified) | 2 | 0 | -7 | 2 | 0 | 5889
O=[N+]([O-])c1ccc(NN=Cc2cccc3ccccc23)cc1 | -1 | 2 | 8 | 5 | 8 | 2890
CCN1C(=O)/C(=C/C=C2\N(CC)c3cc(S(=O)(=O)N(C)C)ccc3N2c2ccccc2)SC1=S | 0 | 89* | 38* | 14 | i | 6004
CNC(=O)/C(C#N)=C/c1ccc(-c2nc3ccccc3s2)o1 | / | 0 | -3 | 2 | 94* | 4322
COc1cc(C(=O)NCc2cccs2)ccc1OCc1c(C)noc1C | -1 | 0 | -3 | -2 | 0 | 3697
CCOC(=O)C1=C(C)NC2=C(C(=O)CCC2)C1c1cccnc1 (stereo unspecified) | -1 | -2 | 0 | -6 | -15 | 23612*
CN(C)Cc1c(O)ccc2occ(C(=O)c3ccccc3)c12 | 0 | 2 | 4 | 2 | 3 | 22642*
COc1ccc(CC(=O)Nc2ccc(S(=O)(=O)Nc3ncccn3)cc2)cc1OC | 1 | 1 | -3 | -6 | 6 | 4350
O=C(NCC1CC1)c1cccs1 | / | 0 | -9 | -14 | / | 4832
O=C(c1cc2ccccc2o1)N1CCN(S(=O)(=O)c2c(F)cccc2F)CC1 | 1 | -54 | -14 | -84 | 7 | 20189*
COc1ccc(/C=C/C(=O)NC(C)C)cc1Br | 0 | 1 | -1 | 1 | -1 | 22011*
Cc1cc(Br)c2c(c1)C1(OCCO1)C(=O)N2 | 0 | 1 | 0 | ? | 1 | 3832
S=C1NC[C@H](CC2CCCCC2)N1CC1CCCCC1 | 98* | -1 | -5 | -11 | -6 | 3105
COc1cc2cc(C(c3nnnn3C3CCCC3)N3CCCCCC3)c(=O)[nH]c2cc1OC (stereo unspecified) | 1 | -1 | 0 | -4 | 1 | 20987*
Cc1ccc(S(=O)(=O)N2CCC(C(=O)N3CCC[C@H]3C(=O)NC3CCS(=O)(=O)C3)CC2)cc1 (stereo partly specified) | 1 | ? | -4 | -1 | 5 | 23712*
Cc1ccc(C)c(N2N=C(C(=O)Nc3cccc(S(=O)(=O)N4CCCCC4)c3)CCC2=O)c1 | 0 | 1 | -6 | -3 | -1 | 2762
CCOC(=O)c1cccnc1SC(CC)C(=O)NCc1ccco1 (stereo unspecified) | 1 | -1 | 0 | -2 | 3 | 24254*
O=C(CC1OCC2CCCN2C1=O)Nc1ccc([N+](=O)[O-])cc1 (stereo unspecified) | 0 | 0 | -4 | -9 | 6 | 3534
Cc1ccccc1NC(=O)c1c(F)c(F)c(F)c(F)c1F | 2 | -1 | -3 | -5 | -6 | 16318*
COc1ccc(CCn2c(C3CCCCC3)nc3c(c(=O)c4ccccc4n3C)c2=O)cc1 | / | / | / | / | -24 | /
CC(=O)NCc1ccc(-c2csc(-c3cccs3)n2)cc1 | 4 | 0 | -1 | -6 | 7 | 5679
Cc1nc(N)[nH]c(=O)c1CCC(=O)OCC(C)C | 1 | -2 | -2 | -3 | -1 | 23221*
O=C1NC[C@@H](Cc2cccc3ccccc23)N(CCc2cccc(F)c2)C1=O | / | -2 | 8 | -1 | / | 5014
CC(=O)Nc1ccc(NC(=O)C2CCN(S(=O)(=O)c3ccc4c(c3)OCCO4)CC2)cc1 | -1 | 0 | -5 | -2 | 4 | 3767
Cc1cccc(C)c1NC(=O)CSc1nnc(C)n1CC1CCCO1 (stereo unspecified) | -2 | -1 | -8 | -2 | -9 | 5019
SMILES | PfHsp40 yeast | BoNT-A LC inh2 | Anthrax LF prot | BoNT-F LC inh | MazEF act | Bead autofluor
O=C(NCc1ccco1)c1cc(-c2ccco2)on1 | -1 | ? | -2 | -2 | 6 | 16474*
CC1CCCN(CC(=O)Nc2ccc(S(=O)(=O)N3CCCCCC3)cc2)C1 (stereo unspecified) | -1 | 1 | -3 | 0 | -7 | 16175*
CC(=O)Nc1ccc(NC(=O)C(C)OC(=O)c2ccc(OCc3c(C)noc3C)cc2)cc1 (stereo unspecified) | 1 | 0 | 0 | -8 | -1 | 10197
O=C(NCCSc1ccc(Cl)cc1)c1ccco1 | -1 | 2 | -2 | 2 | 7 | 21843*
COc1ccccc1Nc1nnc(C)c(=O)[nH]1 | 1 | -1 | -1 | -2 | 0 | 16456*
CCOC(=O)c1ccc(NC(=O)C2CCCN(S(=O)(=O)c3ccc(F)cc3)C2)cc1 (stereo unspecified) | 0 | -1 | 0 | -4 | -2 | 24696*
COc1ccc(OC)c(-c2csc3nnc(SCC(=O)Nc4ccc(NC(C)=O)cc4)n23)c1 | 0 | -1 | -1 | -3 | 0 | 20934*
C=C(C)CN(CC)c1nc(N)c(C#N)c(CC#N)c1C#N | 2 | ? | -1 | 0 | 9 | 20294*
CCCCNCCOCCSc1ccc(Cl)cc1 | 8 | -1 | -3 | -9 | 11 | 21188*
C=CCn1c(SCC(=O)c2cc(C)n(CC3CCCO3)c2C)nnc1-c1ccccc1 (stereo unspecified) | 0 | -1 | -5 | 9 | -2 | 3910
CC(C)NC(=S)N1CCN(Cc2ccc3c(c2)OCO3)CC1 | -1 | -1 | -5 | -7 | 3 | 4330
Cc1nc2c(Cl)cc(Cl)cc2[nH]1 | 33* | -1 | -4 | 0 | 4 | 2514
CCOc1cc(/C=C2/C(=N)N3OC(C)=CC3=NC2=O)ccc1OCCOc1ccccc1 | -1 | -1 | -6 | -9 | 149* | 7026
COc1cc(OC)c(NC(=O)C2CC(=O)N(c3ccc4c(c3)OCCO4)C2)cc1Cl (stereo unspecified) | -1 | / | / | / | 6 | /
Nc1ncnc(Nc2cccc(C(F)(F)F)c2)n1 | 1 | ? | 1 | -3 | 2 | 17187*
c1ccc(Cn2c(CNc3nc4ccccc4n3CCN3CCOCC3)nc3ccccc32)cc1 | 0 | ? | 0 | -2 | -1 | 23712*
COc1ccc(NC(=O)Nc2ccc(N(C)C)cc2)cc1 | 0 | 3 | -14 | -24 | 39 | 18854*
Cc1ccc(NC(=O)c2ccc(OCc3c(C)noc3C)cc2)nc1 | 1 | -40 | -11 | -68 | 7 | 16600*
O=C(NCC1CCCO1)c1ccc(CS(=O)(=O)c2ccc(Cl)cc2)o1 (stereo unspecified) | 0 | 1 | -9 | -1 | -5 | 22230*
Cc1cc(C=C2C(=O)c3ccccc3C2=O)c(C)n1C | -2 | 2 | -1 | -11 | 9 | 2590
CC1ON=C(c2ccc(F)cc2)NC1=O (stereo unspecified) | / | 0 | -1 | -5 | / | 5261
